Sampled rows, rich in hits. Any-hit rate of the full collection: about 1.2%.
NOD2-RIPK2 inh – inhibitors of human NOD2-RIPK2 interaction | inhibition, % at 4.98 µM | O43353 | AID 624267 | CHO BLA complementation NOD2-RIPK2, CCF4 ratio | actives 0.38% (n = 360,000); in the data active means inhibition above about 21%;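 further: 0% = vehicle only and 100% = reference blocker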
TLR4 MyD88 comp – inhibitors of human TLR4-MyD88 binding. HeLa CL3-4 TLR4/MyD88 BLA complementation, FRET ratio. inhibition, % at 8.4 µM. actives 0.18% (n = 200,000); in the data active means inhibition above about 25%;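 further: 0% = vehicle and 100% = reference inhibitor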
TLR9-MyD88 block – blocks human TLR9 binding to MyD88; Q9NR96+Q99836; CHO BLA complementation TLR9-MyD88, CCF4 FRET ratio; AID 504734; actives 0.21% (n = 340,000); inhibition, % at 4.98 µM;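 active means inhibition above the mean over all tested compounds plus 3 SD, cut at about 21% in these data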;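 further: 0% = DMSO only wells and 100% = clavulanate BLA inhibitor control wells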
ABHD5-PLIN5 inh – blocks binding of human ABHD5 to perilipin-5; Q00G26+Q8WTS1; Split G. princeps luciferase complementation, luminescence, 4 h; inhibition, % at 4 µM; actives 0.78% (n = 360,000); AID 602281;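 active means inhibition above the mean inhibition across every tested compound plus 3 SD, cut at about 22% in these data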;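 further: 0% = DMSO only wells and the 100% control is not disclosed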
Target sequence (Q00G26 whole entry, looked up): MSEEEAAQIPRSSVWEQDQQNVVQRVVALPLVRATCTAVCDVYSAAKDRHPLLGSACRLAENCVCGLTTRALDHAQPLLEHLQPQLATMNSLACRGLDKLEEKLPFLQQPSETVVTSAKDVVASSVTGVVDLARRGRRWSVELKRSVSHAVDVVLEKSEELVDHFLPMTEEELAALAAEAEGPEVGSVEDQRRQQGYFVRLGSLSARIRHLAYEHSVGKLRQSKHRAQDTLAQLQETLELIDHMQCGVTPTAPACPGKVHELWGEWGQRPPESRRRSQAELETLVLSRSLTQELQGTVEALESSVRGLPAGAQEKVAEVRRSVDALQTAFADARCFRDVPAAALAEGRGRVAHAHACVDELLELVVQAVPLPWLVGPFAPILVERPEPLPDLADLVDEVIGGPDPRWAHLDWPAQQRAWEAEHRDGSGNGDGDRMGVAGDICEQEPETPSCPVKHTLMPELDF
Target sequence (Q8WTS1 whole entry, looked up): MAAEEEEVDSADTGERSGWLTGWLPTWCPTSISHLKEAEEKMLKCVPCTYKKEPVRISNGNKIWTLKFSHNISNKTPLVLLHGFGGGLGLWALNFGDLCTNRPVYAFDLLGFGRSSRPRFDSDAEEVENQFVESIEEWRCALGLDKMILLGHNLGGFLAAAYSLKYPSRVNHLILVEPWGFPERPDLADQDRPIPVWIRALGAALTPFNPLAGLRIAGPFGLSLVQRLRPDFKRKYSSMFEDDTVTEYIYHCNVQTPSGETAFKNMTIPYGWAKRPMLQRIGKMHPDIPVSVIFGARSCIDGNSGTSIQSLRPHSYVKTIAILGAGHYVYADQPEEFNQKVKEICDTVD
ABHD5 PLIN5 conf – ABHD5-PLIN5 interaction inhibition, confirmed. inhibition, % at 4 µM. shares compounds with ABHD5-PLIN5 inh. biochemical ABHD5-PLIN5 interaction, luminescence. AID 651612. actives 67% (n = 2,200); in the data active means inhibition above about 23%;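 further: 0% = DMSO vehicle wells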
HNF4 counter – HNF4 split-luciferase signal hit, counter-screen; shares compounds with ABHD5-PLIN5 inh; HNF4 dimerization, luminescence, biochemical; inhibition, % at 4 µM; actives 77% (n = 2,200); AID 651674;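 active means mean inhibition across replicate wells exceeding the computed hit threshold, cut at about 13% in these data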;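 further: light from luciferase halves that rejoin when HNF4 fusion proteins dimerize; 0% = DMSO only wells and the 100% control is not given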
NOD2 RIPK2 conf – confirmation of human NOD2-RIPK2 interaction inhibitors; inhibition, % at 4.98 µM; CHO cells, NOD2-RIPK2 BLA complementation, CCF4 FRET; actives 70% (n = 1,200); AID 624370; shares compounds with NOD2-RIPK2 inh;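 active means mean inhibition across replicates above a set limit taken from the earlier primary screen, cut at about 21% in these data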;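 further: 0% = DMSO-only wells and the high end = clavulanate BLA-blocked wells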
BLA counter – hits BLA reporter in NOD2-RIPK2 inhibitor counterscreen; shares compounds with NOD2-RIPK2 inh; CHO BLA reporter, CCF4 FRET ratio; inhibition, % at 4.98 µM; actives 57% (n = 1,200); AID 624371;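 active means mean inhibition above the low-control mean inhibition plus three low-control SD, cut at about 11% in these data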;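 further: 0% = DMSO only wells and 100% = clavulanate high control wells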
* = called active by the depositor; . = no result shown.

SMILES | NOD2-RIPK2 inh | TLR4 MyD88 comp | TLR9-MyD88 block | ABHD5-PLIN5 inh | ABHD5 PLIN5 conf | HNF4 counter | others
O=C1NC(=O)C2C1C1(Cl)C(Cl)=C(Cl)C2(Cl)C1(Cl)Cl (stereo not drawn) | -4 | . | -8 | 2 | . | .
CNC(=S)N(C)CCc1cc2c(c(OC)c1C=C1C(=O)NC(=O)NC1=O)OCO2 | -10 | . | 12 | 22 | . | .
Cc1ccc(-[n+]2c(Cc3nn(-c4ccccc4)c(C)[n+]3-c3ccc(C)cc3)nn(-c3ccccc3)c2C)cc1 | -8 | . | 6 | 5 | . | .
COc1ccc(OC)c(N2C(=O)CC(=O)NC2=O)c1 | -2 | . | -2 | 30* | 5 | 21*
COc1cc(/C=N/n2cnnc2)ccc1OC(=O)N(C)C | 4 | -7 | 6 | -8 | . | .
O=C1NC(=O)C(=Cc2ccc(Sc3ccccc3)o2)C(=O)N1 | -1 | . | 2 | 23* | 96* | 103*
BrCC(Br)C1CCC(Br)C(Br)C1 (stereo not drawn) | 4 | . | 9 | -2 | . | .
COc1cc(/C=C2\C(=O)NC(=O)N(c3ccccc3)C2=O)c([N+](=O)[O-])cc1OC | -7 | -17 | -14 | 10 | . | .
O=C1NC(=O)N(c2ccc3c(c2)OCO3)C(=O)/C1=C/c1ccsc1 | 4 | 4 | -2 | 30* | 66* | 55*
Cn1c(O)c(C=NC2CCN(Cc3ccccc3)CC2)c(=O)n(C)c1=O | 7 | . | -6 | 1 | . | .
Cn1cc(/C=C2\C(=O)NC(=O)N(c3ccccc3)C2=O)c2ccccc21 | -9 | . | 1 | 29* | 14 | 15*
CCCCCCCCn1sccc1=O | 15 | . | 1 | 90* | 89* | 107*
C=C1C(=O)OC2CC(C)C3C=CC(=O)C3(C)C(O)C12 (stereo not drawn) | 20 | . | 8 | 79* | 93* | 90*
COc1cc(/C=C/[N+](=O)[O-])ccc1OC(=O)c1cccnc1 | 22* | . | -1 | 27* | 83* | 101* | NOD2 RIPK2 conf=86*;BLA counter=6
Cc1ccc(N2C(=O)CC(=O)NC2=O)c(C)c1 | 12 | . | -8 | 17 | . | .
C=CCn1cc(C=C2C(=O)NC(=O)NC2=O)c2ccccc21 | -1 | . | 6 | 16 | . | .
Cc1ccc(N2C(=O)CC(=O)NC2=O)cc1 | 1 | 5 | 0 | 21 | . | .
CC1CCC(C(C)C)C(OC(=O)Cn2c(COc3ccccc3)[n+](C)c3ccccc32)C1 (stereo not drawn) | -10 | . | 3 | 29* | 12 | 8
CC1CCN(C(CC(=O)c2ccccc2)C(=O)c2ccccc2)CC1 (stereo not drawn) | 28* | . | 0 | 42* | 64* | 103* | NOD2 RIPK2 conf=12;BLA counter=-3
CC(C)(O)/C=C/C(=O)C(C)(O)C1C(O)CC2(C)C3CC=C4C(C=C(O)C(=O)C4(C)C)C3(C)C(=O)CC12C (stereo not drawn) | 13 | . | 12 | 42* | 68* | 50*
CC1(C)C[C@H]2C=C(C=O)[C@]3(C=O)C[C@]3(C)[C@H]2C1 | -10 | 2 | 8 | 63* | 70* | 4
O=C(c1ccccc1)C(CN1CCCC1)c1ccccc1 (stereo not drawn) | 8 | 3 | 2 | 17 | . | .
COC[C@H]1OC(=O)c2coc3c2[C@@]1(C)C1=C(C3=O)[C@@H]2CCC(=O)[C@@]2(C)C[C@H]1OC(C)=O | 0 | . | -12 | 26* | 8 | 69*
O=C1CC(=O)N(c2ccccc2)C(=O)N1 | -4 | . | -2 | 29* | 5 | 24*
CN1C(=O)C(=Cc2ccc(Sc3ccccc3)o2)C(=O)N(C)C1=O | -11 | 8 | 6 | 10 | . | .
SMILES | NOD2-RIPK2 inh | TLR4 MyD88 comp | TLR9-MyD88 block | ABHD5-PLIN5 inh | ABHD5 PLIN5 conf | HNF4 counter | others
C=CCN1C(=O)NC(=O)/C(=C/c2c(CCN(C)C(=O)c3ccccc3)cc3c(c2OC)OCO3)C1=O | -2 | . | -10 | 26* | 9 | 18*
O=C1NC(=O)N(c2ccc3c(c2)OCO3)C(=O)/C1=C/c1cccs1 | -7 | 11 | -1 | 29* | 82* | 87*
O=C(Cn1c(=O)n(CC2CS2)c2ccccc21)N1CCCCCC1 (stereo not drawn) | 0 | 3 | 0 | 0 | . | .
O=C(O)Cn1cc(/C=C2\C(=O)NC(=O)N(c3ccc(Cl)cc3)C2=O)c2ccccc21 | -5 | . | 4 | 36* | 33* | 32*
CN1C(=O)C2C[C@@]3(Br)c4ccccc4N(OOSc4ccccc4)[C@H]3N2C(=O)[C@@H]1Cc1ccccc1 (stereo partly drawn) | 6 | . | -10 | 6 | . | .
COc1cc(NC(=O)CN2C3CCC2CC(O)(c2cccnc2)C3)cc(OC)c1 (stereo not drawn) | 6 | 1 | 4 | 1 | . | .
CN(C)CC(C(=O)Cc1ccccc1)c1ccccc1 (stereo not drawn) | 57* | . | -19 | 37* | 16 | 92* | NOD2 RIPK2 conf=11;BLA counter=-6
C=C1C(=O)O[C@H]2[C@H]1[C@H](OC(=O)CC(=O)O[C@@H]1C[C@@H](C)[C@@H]3C=CC(=O)[C@@]3(C)[C@H]3OC(=O)C(=C)[C@H]13)C[C@@H](C)[C@H]1C=CC(=O)[C@]12C | 7 | . | 1 | 74* | 91* | 90*
Cc1cc(=O)oc2c(C)c(OCC(=O)N3CCC(C(=O)O)(c4ccccc4)CC3)ccc12 | 0 | . | 8 | -1 | . | .
COc1cc2c(cc1/C=C/[N+](=O)[O-])OCO2 | 40* | 13 | -5 | 66* | 96* | 101* | NOD2 RIPK2 conf=65*;BLA counter=-5
O=C(CCNC(=O)N1C[C@H]2C[C@@H](C1)c1cccc(=O)n1C2)Nc1ccc(F)cc1 | -3 | . | -3 | 6 | . | .
COc1cc(/C=C2\C(=O)NC(=O)N(c3ccccc3)C2=O)cc(OC)c1O | -8 | 6 | -1 | 34* | 17 | 22*
O=C(O)Cn1cc(C=C2C(=O)NC(=O)NC2=O)c2ccccc21 | -7 | . | 6 | 32* | 12 | 12
CCN(CC)S(=O)(=O)c1ccc(C)c(NCC(=O)Nc2ccc(C#N)c(Cl)c2)c1 | -14 | 14 | 7 | -8 | . | .
O=C1NC(=O)C(=Cc2ccc(-c3ccc(S(=O)(=O)N4CCOCC4)cc3)o2)C(=O)N1 | -12 | . | 1 | 33* | 91* | 93*
COC(=O)C1=C(C(=O)OC)SC2(S1)C(C(=O)OC)=C(C(=O)OC)Sc1c2ssc1=O | 75* | . | 2 | 91* | 102* | 112* | NOD2 RIPK2 conf=76*;BLA counter=4
